Legend:
Experiment in all cases: SPOT peptide array binding signal intensity (averaged, normalized) (arbitrary units (background-subtracted, floor 0; scale differs between SH3 domains)); higher = stronger binding of the SH3 domain to the peptide
CaNbp2 = target: CaNbp2
Method in brief: (§1)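 Binding signal refers to normalized, background-subtracted spot intensity averaged over replicates, expressed in arbitrary units that differ between domains. GST-fused SH3 domains from four yeast species were incubated at 10 μg/ml overnight at 4°C on cellulose membranes of synthetic 15-mer peptides with cysteines replaced by serines. Bound protein was detected with anti-GST antibody, an HRP anti-mouse secondary and luminol, and quantified with Genespotter.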

CaRvs167 = target: CaRvs167
Method in brief: as §1

CaRvs167-3 = target: CaRvs167-3
Method in brief: as §1

CaSho1 = target: CaSho1
Method in brief: as §1

CaSla1-D1-D2 = target: CaSla1-D1-D2
Method in brief: as §1

CaSla1-D3 = target: CaSla1-D3
Method in brief: as §1

ScAbp1 = target: ScAbp1
Method in brief: as §1

ScBbc1 = target: ScBbc1
Method in brief: as §1

ScBem1-D1 = target: ScBem1-D1
Method in brief: as §1

ScBzz1-D1 = target: ScBzz1-D1
Method in brief: as §1

ScBzz1-D2 = target: ScBzz1-D2
Method in brief: as §1

ScCyk3 = target: ScCyk3
Method in brief: as §1

ScFus1 = target: ScFus1
Method in brief: as §1

ScHof1 = target: ScHof1
Method in brief: as §1

ScHse1 = target: ScHse1
Method in brief: as §1

ScLsb1 = target: ScLsb1
Method in brief: as §1

ScLsb2 = target: ScLsb2
Method in brief: as §1

ScLsb3 = target: ScLsb3
Method in brief: as §1

ScLsb4 = target: ScLsb4
Method in brief: as §1

ScMyo3 = target: ScMyo3
Method in brief: as §1

ScMyo5 = target: ScMyo5
Method in brief: as §1

ScNbp2 = target: ScNbp2
Method in brief: as §1

ScPex13 = target: ScPex13
Method in brief: as §1

ScRvs167 = target: ScRvs167
Method in brief: as §1

ScSho1 = target: ScSho1
Method in brief: as §1

ScSla1-D1-D2 = target: ScSla1-D1-D2
Method in brief: as §1

ScSla1-D3 = target: ScSla1-D3
Method in brief: as §1

SpAbp1-D1 = target: SpAbp1-D1
Method in brief: as §1

SpBbc1 = target: SpBbc1
Method in brief: as §1

SpBzz1-D1 = target: SpBzz1-D1
Method in brief: as §1

SpBzz1-D2 = target: SpBzz1-D2
Method in brief: as §1

SpCyk3 = target: SpCyk3
Method in brief: as §1

SpHof1 = target: SpHof1
Method in brief: as §1

SpHof1-2 = target: SpHof1-2
Method in brief: as §1

SpHof1-3 = target: SpHof1-3
Method in brief: as §1

SpHse1 = target: SpHse1
Method in brief: as §1

SpLsb1 = target: SpLsb1
Method in brief: as §1

SpLsb4 = target: SpLsb4
Method in brief: as §1

SpMyo1 = target: SpMyo1
Method in brief: as §1

SpNbp2 = target: SpNbp2
Method in brief: as §1

SpPex13 = target: SpPex13
Method in brief: as §1

SpRvs167 = target: SpRvs167
Method in brief: as §1

SpSla1-D1-D2 = target: SpSla1-D1-D2
Method in brief: as §1

SpSla1-D3 = target: SpSla1-D3
Method in brief: as §1

AgAbp1 = target: AgAbp1
Method in brief: as §1

AgBbc1 = target: AgBbc1
Method in brief: as §1

AgBem1-D1 = target: AgBem1-D1
Method in brief: as §1

AgBzz1-D1 = target: AgBzz1-D1
Method in brief: as §1

AgBzz1-D2 = target: AgBzz1-D2
Method in brief: as §1

AgCyk3 = target: AgCyk3
Method in brief: as §1

AgFus1 = target: AgFus1
Method in brief: as §1

AgHof1 = target: AgHof1
Method in brief: as §1

AgHse1 = target: AgHse1
Method in brief: as §1

AgLsb1 = target: AgLsb1
Method in brief: as §1

AgLsb4 = target: AgLsb4
Method in brief: as §1

AgMyo5 = target: AgMyo5
Method in brief: as §1

AgNbp2 = target: AgNbp2
Method in brief: as §1

AgRvs167 = target: AgRvs167
Method in brief: as §1

AgSho1 = target: AgSho1
Method in brief: as §1

AgSla1-D1-D2 = target: AgSla1-D1-D2
Method in brief: as §1

AgSla1-D3 = target: AgSla1-D3
Method in brief: as §1

CaAbp1-D1 = target: CaAbp1-D1
Method in brief: as §1

CaAbp1-D2 = target: CaAbp1-D2
Method in brief: as §1

CaBbc1 = target: CaBbc1
Method in brief: as §1

CaBem1-D1 = target: CaBem1-D1
Method in brief: as §1

CaBzz1-D1 = target: CaBzz1-D1
Method in brief: as §1

CaBzz1-D2 = target: CaBzz1-D2
Method in brief: as §1

CaCyk3 = target: CaCyk3
Method in brief: as §1

CaFus1 = target: CaFus1
Method in brief: as §1

CaHof1 = target: CaHof1
Method in brief: as §1

CaHse1 = target: CaHse1
Method in brief: as §1

CaLsb1 = target: CaLsb1
Method in brief: as §1

CaLsb4 = target: CaLsb4
Method in brief: as §1

CaMyo5 = target: CaMyo5
Method in brief: as §1

Binder: DLPLPDLPPEPPTEL
- SPOT peptide array binding signal intensity (CaNbp2): ≤ 0
- SPOT peptide array binding signal intensity (CaRvs167): 0.333
- SPOT peptide array binding signal intensity (CaRvs167-3): 2.5
- SPOT peptide array binding signal intensity (CaSho1): 9.5
- SPOT peptide array binding signal intensity (CaSla1-D1-D2): ≤ 0
- SPOT peptide array binding signal intensity (CaSla1-D3): ≤ 0
- SPOT peptide array binding signal intensity (ScAbp1): 4
- SPOT peptide array binding signal intensity (ScBbc1): 2.75
- SPOT peptide array binding signal intensity (ScBem1-D1): ≤ 0
- SPOT peptide array binding signal intensity (ScBzz1-D1): 2
- SPOT peptide array binding signal intensity (ScBzz1-D2): 2
- SPOT peptide array binding signal intensity (ScCyk3): 2
- SPOT peptide array binding signal intensity (ScFus1): ≤ 0
- SPOT peptide array binding signal intensity (ScHof1): 206
- SPOT peptide array binding signal intensity (ScHse1): ≤ 0
- SPOT peptide array binding signal intensity (ScLsb1): ≤ 0
- SPOT peptide array binding signal intensity (ScLsb2): ≤ 0
- SPOT peptide array binding signal intensity (ScLsb3): ≤ 0
- SPOT peptide array binding signal intensity (ScLsb4): ≤ 0
- SPOT peptide array binding signal intensity (ScMyo3): 384
- SPOT peptide array binding signal intensity (ScMyo5): 646
- SPOT peptide array binding signal intensity (ScNbp2): ≤ 0
- SPOT peptide array binding signal intensity (ScPex13): ≤ 0
- SPOT peptide array binding signal intensity (ScRvs167): ≤ 0
- SPOT peptide array binding signal intensity (ScSho1): ≤ 0
- SPOT peptide array binding signal intensity (ScSla1-D1-D2): ≤ 0
- SPOT peptide array binding signal intensity (ScSla1-D3): ≤ 0
- SPOT peptide array binding signal intensity (SpAbp1-D1): ≤ 0
- SPOT peptide array binding signal intensity (SpBbc1): ≤ 0
- SPOT peptide array binding signal intensity (SpBzz1-D1): ≤ 0
- SPOT peptide array binding signal intensity (SpBzz1-D2): ≤ 0
- SPOT peptide array binding signal intensity (SpCyk3): ≤ 0
- SPOT peptide array binding signal intensity (SpHof1): ≤ 0
- SPOT peptide array binding signal intensity (SpHof1-2): 3
- SPOT peptide array binding signal intensity (SpHof1-3): 0.5
- SPOT peptide array binding signal intensity (SpHse1): ≤ 0
- SPOT peptide array binding signal intensity (SpLsb1): ≤ 0
- SPOT peptide array binding signal intensity (SpLsb4): ≤ 0
- SPOT peptide array binding signal intensity (SpMyo1): 328
- SPOT peptide array binding signal intensity (SpNbp2): ≤ 0
- SPOT peptide array binding signal intensity (SpPex13): ≤ 0
- SPOT peptide array binding signal intensity (SpRvs167): ≤ 0
- SPOT peptide array binding signal intensity (SpSla1-D1-D2): ≤ 0
- SPOT peptide array binding signal intensity (SpSla1-D3): ≤ 0

Binder: VPPPMQPPPIESSNL
- SPOT peptide array binding signal intensity (AgAbp1): ≤ 0
- SPOT peptide array binding signal intensity (AgBbc1): 2.5
- SPOT peptide array binding signal intensity (AgBem1-D1): 238
- SPOT peptide array binding signal intensity (AgBzz1-D1): ≤ 0
- SPOT peptide array binding signal intensity (AgBzz1-D2): ≤ 0
- SPOT peptide array binding signal intensity (AgCyk3): 0.5
- SPOT peptide array binding signal intensity (AgFus1): 159
- SPOT peptide array binding signal intensity (AgHof1): 0.25
- SPOT peptide array binding signal intensity (AgHse1): 90
- SPOT peptide array binding signal intensity (AgLsb1): ≤ 0
- SPOT peptide array binding signal intensity (AgLsb4): ≤ 0
- SPOT peptide array binding signal intensity (AgMyo5): 102
- SPOT peptide array binding signal intensity (AgNbp2): 98
- SPOT peptide array binding signal intensity (AgRvs167): ≤ 0
- SPOT peptide array binding signal intensity (AgSho1): 67
- SPOT peptide array binding signal intensity (AgSla1-D1-D2): ≤ 0
- SPOT peptide array binding signal intensity (AgSla1-D3): 0.75
- SPOT peptide array binding signal intensity (CaAbp1-D1): ≤ 0
- SPOT peptide array binding signal intensity (CaAbp1-D2): 8
- SPOT peptide array binding signal intensity (CaBbc1): 10.5
- SPOT peptide array binding signal intensity (CaBem1-D1): 26
- SPOT peptide array binding signal intensity (CaBzz1-D1): 35
- SPOT peptide array binding signal intensity (CaBzz1-D2): 8.25
- SPOT peptide array binding signal intensity (CaCyk3): 8
- SPOT peptide array binding signal intensity (CaFus1): 740
- SPOT peptide array binding signal intensity (CaHof1): ≤ 0
- SPOT peptide array binding signal intensity (CaHse1): 68
- SPOT peptide array binding signal intensity (CaLsb1): 0.5
- SPOT peptide array binding signal intensity (CaLsb4): 388
- SPOT peptide array binding signal intensity (CaMyo5): 142
- SPOT peptide array binding signal intensity (CaNbp2): 172
- SPOT peptide array binding signal intensity (CaRvs167): 12.5
- SPOT peptide array binding signal intensity (CaRvs167-3): 1
- SPOT peptide array binding signal intensity (CaSho1): 279
- SPOT peptide array binding signal intensity (CaSla1-D1-D2): 168
- SPOT peptide array binding signal intensity (CaSla1-D3): 249
- SPOT peptide array binding signal intensity (ScAbp1): ≤ 0
- SPOT peptide array binding signal intensity (ScBbc1): ≤ 0
- SPOT peptide array binding signal intensity (ScBem1-D1): ≤ 0
- SPOT peptide array binding signal intensity (ScBzz1-D1): ≤ 0
- SPOT peptide array binding signal intensity (ScBzz1-D2): 2
- SPOT peptide array binding signal intensity (ScCyk3): 5
- SPOT peptide array binding signal intensity (ScFus1): 328
- SPOT peptide array binding signal intensity (ScHof1): ≤ 0
- SPOT peptide array binding signal intensity (ScHse1): 65
- SPOT peptide array binding signal intensity (ScLsb1): 0.25
- SPOT peptide array binding signal intensity (ScLsb2): ≤ 0
- SPOT peptide array binding signal intensity (ScLsb3): ≤ 0
- SPOT peptide array binding signal intensity (ScLsb4): 9
- SPOT peptide array binding signal intensity (ScMyo3): 854
- SPOT peptide array binding signal intensity (ScMyo5): 502
- SPOT peptide array binding signal intensity (ScNbp2): 206
- SPOT peptide array binding signal intensity (ScPex13): 12.2
- SPOT peptide array binding signal intensity (ScRvs167): ≤ 0
- SPOT peptide array binding signal intensity (ScSho1): 324
- SPOT peptide array binding signal intensity (ScSla1-D1-D2): 75.5
- SPOT peptide array binding signal intensity (ScSla1-D3): 122
- SPOT peptide array binding signal intensity (SpAbp1-D1): ≤ 0
- SPOT peptide array binding signal intensity (SpBbc1): ≤ 0
- SPOT peptide array binding signal intensity (SpBzz1-D1): 28.5

Source: the supplement of paper PMC4466140
